This is an account of results in PubChem BioAssay (EPA / NIEHS).

Test [1] in a line: TOX21_p53_BLA_p2_viability: Viability Assessment in the Tox21 HCT-116 p53 Agonism Beta-lactamase Assay, Phase 2 (AID 2283591).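 Note: compound exposure lasted 16 h at 37 °C; actives lower the ATP signal meaning cytotoxicity.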 A digest of the protocol:
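Cytotoxicity readout: CellTiter-Glo ATP luminescence, 30 min at room temperature, after the beta-lactamase read. Cells were HCT116 exposed 16 h at 37C to compounds pin-transferred at 217-fold dilution from DMSO stocks.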

For test [2], the target named is Cellular tumor antigen p53 (Homo sapiens) (UniProt P04637). Briefly: TOX21_p53_BLA_p2_ratio: Tox21 HCT-116 p53 Agonism Beta-lactamase Assay, Ratio, Phase 2 (AID 2283592). The method, boiled down: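 HCT116 cells carrying a p53-responsive beta-lactamase reporter were plated, incubated 5 h at 37C, then dosed with compounds in DMSO (217-fold dilution) for 16 h. CCF4-AM substrate was added for 2 h at room temperature; the 460/530 nm emission ratio gave gain-of-signal activity relative to DMSO.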

A short description of test [3]: TOX21_p53_BLA_p3_viability: Viability Assessment in the Tox21 HCT-116 p53 Agonism Beta-lactamase Assay, Phase 3 (AID 2283593).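 Note: cells exposed to compound for 16 h before reading.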 A digest of the protocol: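 Cellular ATP was quantified by CellTiter-Glo luminescence, read after 30 min at room temperature. Beforehand, HCT116 cells (4000/well) received compound 5 h post-seeding, 217-fold diluted from DMSO, then incubated 16 h at 37C.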

In test [4] the target is Cellular tumor antigen p53 (Homo sapiens) (UniProt P04637). Briefly: TOX21_p53_BLA_p3_ratio: Tox21 HCT-116 p53 Agonism Beta-lactamase Assay, Ratio, Phase 3 (AID 2283596). A digest of the protocol:
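HCT116 p53-bla cells (4000/well) given compound in DMSO (217-fold dilution) after 5 h, incubated 16 h at 37C. CCF4-AM substrate 2 h at room temperature; 460/530 nm emission ratio, gain fitted against DMSO.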

Test [5] in a line: TOX21_p53_BLA_p4_viability: Viability Assessment in the Tox21 HCT-116 p53 Agonism Beta-lactamase Assay, Phase 4 (AID 2283597).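 Note: hits lower the luminescence signal meaning cytotoxicity.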 A digest of the protocol: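 HCT116 p53-bla cells (4000/well) rested 5 h at 37C, then received compounds in DMSO (217-fold dilution) for 16 h at 37C, 5% CO2. CellTiter-Glo was added after the CCF4-AM read, and luminescence was read after 30 min at room temperature.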

In test [6] the target is Cellular tumor antigen p53 (Homo sapiens) (UniProt P04637). Briefly: TOX21_p53_BLA_p5_ratio: Tox21 HCT-116 p53 Agonism Beta-lactamase Assay, Ratio, Phase 5 (AID 2283599). The method, boiled down: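 Beta-lactamase reporter ratio (blue 460 nm over green 530 nm, 405 nm excitation) after 2 h CCF4-AM loading, in HCT-116 cells exposed 16 h at 37 C to compounds pinned at 217-fold dilution. Increases relative to DMSO baseline scored.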

Test [7] in a line: TOX21_p53_BLA_p5_viability: Viability Assessment in the Tox21 HCT-116 p53 Agonism Beta-lactamase Assay, Phase 5 (AID 2283600). A digest of the protocol: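 Cells were plated at 4000/well, rested 5 h at 37C, then given compounds in DMSO (217-fold dilution) for 16 h at 37C, 5% CO2. Following the CCF4-AM beta-lactamase read, CellTiter-Glo was added and luminescence was read after 30 min at room temperature.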

The target of test [8] is Cellular tumor antigen p53 (Homo sapiens) (UniProt P04637). Briefly: TOX21_p53_BLA_p4_ratio: Tox21 HCT-116 p53 Agonism Beta-lactamase Assay, Ratio, Phase 4 (AID 2283601). A digest of the protocol:
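Signal is the blue/green (460nm/530nm) ratio of cleaved versus uncleaved CCF4-AM substrate, read after 2 h substrate loading. Cells were HCT116 carrying the p53-responsive beta-lactamase reporter, dosed 16 h at 37C, 5% CO2; CellTiter-Glo measured in parallel.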

Values joined by “and” are separate entries in the source; they are usually repeats but may differ in a detail not shown here. Equal entries are not always repeated. Inconclusive results are not listed. Active and inactive are the calls of the source. Rule for the calls: active = hit-call score of the fitted dose curve at least 0.9, where 1 is the maximum; inconclusive = response in the unintended direction; inactive = score below 0.9.

Cellular tumor antigen p53 (Homo sapiens), sequence (P04637 whole entry, looked up): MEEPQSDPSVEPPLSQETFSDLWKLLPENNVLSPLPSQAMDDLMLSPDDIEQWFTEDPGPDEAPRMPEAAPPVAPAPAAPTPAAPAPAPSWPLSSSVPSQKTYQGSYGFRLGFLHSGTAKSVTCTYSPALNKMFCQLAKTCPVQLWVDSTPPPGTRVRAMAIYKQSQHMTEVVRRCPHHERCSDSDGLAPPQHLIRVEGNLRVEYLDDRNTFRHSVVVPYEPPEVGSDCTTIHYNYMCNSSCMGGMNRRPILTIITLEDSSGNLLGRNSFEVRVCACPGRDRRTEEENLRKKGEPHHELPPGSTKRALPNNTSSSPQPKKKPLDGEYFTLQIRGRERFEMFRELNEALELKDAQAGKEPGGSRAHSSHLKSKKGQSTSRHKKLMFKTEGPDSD

For the molecule `CC=C(C)C#N`, the result in test [1], in test [2], in test [3], in test [4], in test [5] and in test [6] was inactive. Further, the molecule was classed as inactive in test [7].

Turning to `Cc1nc(NS(=O)(=O)c2ccc(N)cc2)nc(C)c1Br`, the molecule was called inactive in test [1], in test [2], in test [3], in test [4], in test [5] and in test [6]. The outcome in test [7] was inactive.

`Cc1cc(C)c(N=Nc2c(O)c(S(=O)(=O)O)cc3cc(S(=O)(=O)O)ccc23)cc1C`: the molecule was called inactive in test [1], in test [2], in test [3], in test [4], in test [5] and in test [6]. For the same molecule, the result in test [7] was inactive.

With `Clc1ccc(Cn2c(CN3CCCC3)nc3ccccc32)cc1`, the molecule was classed as inactive in test [1], in test [2], in test [3], in test [4], in test [5] and in test [6].

Consider `O=c1cc(CO)occ1O`, for which the molecule was called inactive in test [1], in test [2], in test [3], in test [4], in test [5] and in test [6]. Besides, in test [7], the result was inactive.

Regarding `CC1(COc2ccc(CC3SC(=O)NC3=O)cc2)CCCCC1` (stereo unspecified), the AC50 (usually the midpoint of the concentration-response curve, whichever way the signal moves) in test [1] is 28.8 µM (active); in test [2] it was 36.7 µM (active); in test [3], 35.1 µM (active); in test [4], 27.1 µM (active); in test [5] it was 18.6 µM (active); in test [6] it was 27.6 µM (active). In addition, the AC50 in test [7] was 21.6 µM (active); in test [8] it was 34.7 µM (active).

As to `CC(O)COC(C)(C)C` (stereo unspecified), the molecule was called inactive in test [1], in test [2], in test [3], in test [4], in test [5] and in test [6]. For the same molecule, the outcome in test [7] and in test [8] was inactive.

As to `CC(=O)OC(C)C[N+](C)(C)C` (stereo unspecified), the outcome in test [1], in test [2], in test [3], in test [4], in test [5] and in test [6] was inactive. Moreover, in test [7], the molecule was called inactive.

For `CCCCCCCCCCCCCCCCC(C(=O)O)C(O)(CC(=O)O)C(=O)O` (stereo unspecified), the call in test [1], in test [2], in test [5] and in test [8] was inactive. For the same molecule, the half-maximal activity concentration (AC50) in test [3] is 42.3 µM (active); in test [4], 41.2 µM (active); in test [6] it was 38.7 µM (active); in test [7], 34.3 µM (active).

As to `CCCN(CCc1cccs1)[C@H]1CCc2c(O)cccc2C1`, the molecule was called inactive in test [1], in test [2], in test [3], in test [4], in test [5] and in test [6]. The outcome in test [7] and in test [8] was inactive.

Consider `Cc1cc(O)c2c(O)c3c(O)cccc3cc2c1`, for which the molecule was called inactive in test [1], in test [2], in test [3], in test [4], in test [5] and in test [6]. The result in test [7] was inactive.

In the case of `CC(C)C[C@H](NC(=O)CNC(=O)[C@H](Cc1ccc(O)cc1)NC(=O)[C@H](CO)NC(=O)[C@H](Cc1c[nH]c2ccccc12)NC(=O)[C@H](Cc1cnc[nH]1)NC(=O)[C@@H]1CCC(=O)N1)C(=O)N[C@@H](CCCN=C(N)N)C(=O)N1CCC[C@H]1C(=O)NCC(N)=O` (stereo in doubt), the molecule was called inactive in test [1], in test [2], in test [3], in test [4], in test [5] and in test [6]. Besides, the molecule was called inactive in test [7] and in test [8].

With `O=P(O)(OCc1ccccc1)OCc1ccccc1`, the molecule was called inactive in test [1], in test [2], in test [3], in test [4], in test [5] and in test [7]. Further, in test [8], the outcome was inactive. Also, in test [6], the AC50 was 86.9 µM (active).

As to `CC12CCC(C[N+](C)(CCC[N+](C)(C)C)C1)C2(C)C` (stereo unspecified), the call in test [1], in test [2], in test [3], in test [4], in test [5] and in test [6] was inactive. In addition, the molecule was called inactive in test [7] and in test [8].

Consider `CC[C@@H](C(=O)[C@@H](C)[C@@H](O)[C@H](C)CCc1ccc(C)c(O)c1C(=O)O)[C@H]1O[C@](CC)([C@H]2CC[C@](O)(CC)[C@H](C)O2)C[C@@H]1C`, for which the AC50 was 23 µM (active) in test [1]; 17.2 µM (active) in test [2]; 23 µM (active) in test [3]; 30.3 µM (active) in test [4]; 31.1 µM (active) in test [5]; 36.2 µM (active) in test [6]. The AC50 in test [7] is 31.4 µM (active); in test [8] it was 14.6 µM (active).

Regarding `CC(=O)Oc1ccc(C2(c3ccc(OC(C)=O)cc3)C(=O)Nc3ccccc32)cc1`, the AC50 is 781 nM (active) and 543 nM (active) in test [1]; 540 nM (active) and 368 nM (active) in test [2]; 633 nM (active) and 692 nM (active) in test [3]; 641 nM (active) and 515 nM (active) in test [4]; 580 nM (active) and 459 nM (active) in test [5]; 663 nM (active) and 407 nM (active) in test [6]. The AC50 in test [8] is 555 nM (active) and 464 nM (active). Moreover, the call in test [7] was inactive.

On to `COc1cc2[nH]c(=O)[nH]c(=O)c2cc1OC`, for which the outcome in test [1], in test [2], in test [3], in test [4], in test [5] and in test [6] was inactive. The call in test [7] and in test [8] was inactive.

As for `CC[C@@H]([C@H](C)O)n1ncn(-c2ccc(N3CCN(c4ccc(OC[C@@H]5CO[C@@](Cn6cncn6)(c6ccc(F)cc6F)C5)cc4)CC3)cc2)c1=O`, the call in test [1], in test [2], in test [3], in test [4], in test [6] and in test [7] was inactive. Further, the result in test [8] was inactive. Also, in test [5], the AC50 was 18.1 µM (active).

On to `N=C(N)c1ccc(OCCCOc2ccc(C(=N)N)cc2Br)c(Br)c1`, for which the molecule was classed as inactive in test [1], in test [2], in test [3], in test [4], in test [5] and in test [6]. The call in test [7] and in test [8] was inactive.

Regarding `CCOc1cc([N+](=O)[O-])c(OCC)cc1N1CCOCC1`, the molecule was classed as inactive in test [1], in test [2], in test [3], in test [4], in test [5] and in test [6]. The result in test [7] and in test [8] was inactive.

For `Clc1cc(Cl)c(OCC#CI)cc1Cl`, the outcome in test [1], in test [3], in test [4], in test [7] and in test [8] was inactive. Besides, the concentration at half-maximal activity (AC50) in test [2] is 33.7 µM (active); in test [5] it was 23 µM (active); in test [6], 39.7 µM (active).

For `CC(C)(C#N)Nc1nc(Cl)nc(NC2CC2)n1`, the molecule was classed as inactive in test [1], in test [2], in test [3], in test [4], in test [5] and in test [6]. The molecule was classed as inactive in test [7] and in test [8].

Regarding `O=C(/C=C/c1ccc([N+](=O)[O-])cc1)c1ccccc1`, the molecule was classed as inactive in test [1], in test [2], in test [3], in test [4], in test [5] and in test [6]. The molecule was classed as inactive in test [7] and in test [8].
